# Test results published in the supplement of paper PMC8728848.
# The sample as a whole holds a higher share of the strongest signals than the screen did.
# B1: RsaA-N-term (Caulobacter crescentus), P35828 (protein)
# chain: MAYTTAQLVTAYTNANLGKAPDAATTLTLDAYATQTQTGGLSDAAALTNTLKLVNSTTAVAIQTYQFFTGVAPSAAGLDFLVDSTTNTNDLNDAYYSKFAQENRFINFSINLATGAGAGATAFAAAYTGVSYAQTVATAYDKIIGNAVATAAGVDVAAAVAFLSRQANIDYLTAFVRANTPFTAAADIDLAVKAALIGTILNAATVSGIGGYATATAAMINDLSDGALSTDNAAGVNLFTAYPSSGVSGSTLSLTTGTDTLTGTANNDTFVAGEVAGDGSGWSHPQFEKGG
# How the values were obtained:
# Assay in all cases: glycan array binding signal (z-score within array); higher = stronger binding
# Conditions in all cases: glycan notation: IUPAC condensed, linker removed
# [1] = molecular target: Fuc(a1-2)Gal(b1-4)Fuc(a1-3)]GlcNAc(b1-2)Man(a1-3)[Fuc(a1-2)Gal(b1-4)[Fuc(a1-3)]GlcNAc(b1-2)Man(a1-6)]Man(b1-4)GlcNAc(b1-4)GlcNAc
# Outline: (§1)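 Columns mapping to the same glycan were averaged after glycan names were converted to IUPAC-condensed notation. The data come from 3228 arrays in the Consortium for Functional Glycomics database, limited to those with an available protein sequence. Binding is reported as a within-array Z-score averaged across arrays of one protein sequence and across linkers.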
# [2] = molecular target: Fuc(a1-2)Gal(b1-4)GlcNAc(b1-2)Man(a1-3)[Fuc(a1-2)Gal(b1-4)GlcNAc(b1-2)Man(a1-6)]Man(b1-4)GlcNAc(b1-4)[Fuc(a1-6)]GlcNAc
# Outline: as §1
# [3] = molecular target: Fuc(a1-2)Gal(b1-4)[Fuc(a1-3)]GlcNAc(b1-2)[Fuc(a1-2)Gal(b1-4)[Fuc(a1-3)]GlcNAc(b1-4)]Man(a1-3)[Fuc(a1-2)Gal(b1-4)[Fuc(a1-3)]GlcNAc(b1-2)Man(a1-6)]Man(b1-4)GlcNAc(b1-4)GlcNAc
# Outline: as §1
# [4] = molecular target: Fuc(a1-2)Gal(b1-4)[Fuc(a1-3)]GlcNAc(b1-3)Gal(b1-4)[Fuc(a1-3)]GlcNAc(b1-3)Gal(b1-4)[Fuc(a1-3)]GlcNAc
# Outline: as §1
# [5] = molecular target: Fuc(a1-2)Gal(b1-4)[Fuc(a1-3)]GlcNAc(b1-3)GalNAc
# Outline: as §1
# [6] = molecular target: Fuc(a1-2)Gal3S(b1-4)GlcNAc
# Outline: as §1
# [7] = molecular target: Fuc(a1-2)[Gal(a1-3)]Gal(b1-3)GalNAc
# Outline: as §1
# [8] = molecular target: Fuc(a1-2)[Gal(a1-3)]Gal(b1-3)GlcNAc(b1-2)Man(a1-3)[Fuc(a1-2)[Gal(a1-3)]Gal(b1-3)GlcNAc(b1-2)Man(a1-6)]Man(b1-4)GlcNAc(b1-4)[Fuc(a1-6)]GlcNAc
# Outline: as §1
# [9] = molecular target: Fuc(a1-2)[Gal(a1-3)]Gal(b1-4)GlcNAc
# Outline: as §1
# [10] = molecular target: Fuc(a1-2)[Gal(a1-4)]Gal(b1-4)GlcNAc
# Outline: as §1
# [11] = molecular target: Fuc(a1-2)[GalNAc(a1-3)]Gal(b1-4)GlcNAc(b1-3)Gal(b1-4)GlcNAc(b1-3)Gal(b1-4)GlcNAc
# Outline: as §1
# [12] = molecular target: Gal(b1-3)GalNAc(b1-4)[Neu5Ac(a2-3)]Gal(b1-4)Glc
# Outline: as §1
# [13] = molecular target: Gal(b1-3)[Neu5Ac(b2-6)]GalNAc
# Outline: as §1
# [14] = molecular target: Gal(b1-4)GlcNAc(b1-2)Man(a1-3)[Gal(b1-4)GlcNAc(b1-2)Man(a1-6)][GlcNAc(b1-4)]Man(b1-4)GlcNAc(b1-4)[Fuc(a1-6)]GlcNAc
# Outline: as §1
# [15] = molecular target: Gal(b1-4)GlcNAc(b1-3)Gal(b1-4)GlcNAc(b1-2)Man(a1-3)[Gal(b1-4)GlcNAc(b1-3)Gal(b1-4)GlcNAc(b1-2)Man(a1-6)]Man(b1-4)GlcNAc(b1-4)GlcNAc
# Outline: as §1
# [16] = molecular target: Gal(b1-4)GlcNAc(b1-3)Gal(b1-4)GlcNAc(b1-2)Man(a1-3)[Gal(b1-4)GlcNAc(b1-3)Gal(b1-4)GlcNAc(b1-2)Man(a1-6)]Man(b1-4)GlcNAc(b1-4)[Fuc(a1-6)]GlcNAc
# Outline: as §1
# Gal3S(b1-3)GalNAc = molecular target: Gal3S(b1-3)GalNAc
# Outline: as §1
# [17] = molecular target: Gal3S(b1-3)[Fuc(a1-4)]GlcNAc
# Outline: as §1
# Gal6S(b1-3)GlcNAc6S = molecular target: Gal6S(b1-3)GlcNAc6S
# Outline: as §1
# Gal6S(b1-4)Glc = molecular target: Gal6S(b1-4)Glc
# Outline: as §1
# GalNAc3S(b1-4)GlcNAc3S = molecular target: GalNAc3S(b1-4)GlcNAc3S
# Outline: as §1
# Glc(b1-4)Glc = molecular target: Glc(b1-4)Glc
# Outline: as §1
# [18] = molecular target: GlcNAc(a1-4)Gal(b1-3)GlcNAc
# Outline: as §1
# [19] = molecular target: GlcNAc(a1-4)Gal(b1-4)GlcNAc(b1-3)Gal(b1-4)Glc
# Outline: as §1
# [20] = molecular target: GlcNAc(b1-2)[GlcNAc(b1-4)]Man(a1-3)[GlcNAc(b1-4)][GlcNAc(b1-2)[GlcNAc(b1-6)]Man(a1-6)]Man(b1-4)GlcNAc(b1-4)[Fuc(a1-6)]GlcNAc
# Outline: as §1
# [21] = molecular target: GlcNAc(b1-3)Gal(b1-4)GlcNAc(b1-2)Man(a1-3)[GlcNAc(b1-3)Gal(b1-4)GlcNAc(b1-2)Man(a1-6)]Man(b1-4)GlcNAc(b1-4)GlcNAc
# Outline: as §1
# [22] = molecular target: GlcNAc(b1-3)Gal(b1-4)GlcNAc(b1-3)Gal(b1-4)GlcNAc(b1-2)Man(a1-3)[GlcNAc(b1-3)Gal(b1-4)GlcNAc(b1-3)Gal(b1-4)GlcNAc(b1-2)Man(a1-6)]Man(b1-4)GlcNAc(b1-4)GlcNAc
# Outline: as §1
# [23] = molecular target: GlcNAc(b1-3)Gal(b1-4)GlcNAc(b1-3)Gal(b1-4)GlcNAc(b1-3)Gal(b1-4)GlcNAc(b1-2)[GlcNAc(b1-3)Gal(b1-4)GlcNAc(b1-3)Gal(b1-4)GlcNAc(b1-3)Gal(b1-4)GlcNAc(b1-6)]Man(a1-6)[GlcNAc(b1-3)Gal(b1-4)GlcNAc(b1-3)Gal(b1-4)GlcNAc(b1-3)Gal(b1-4)GlcNAc(b1-2)Man(a1-3)]Man(b1-4)GlcNAc(b1-4)[Fuc(a1-6)]GlcNAc
# Outline: as §1
# [24] = molecular target: GlcNAc(b1-4)[GlcNAc(b1-6)]GalNAc
# Outline: as §1
# [25] = molecular target: Man(a1-3)[Man(a1-6)]Man(b1-4)GlcNAc(b1-4)GlcNAc
# Outline: as §1
# [26] = molecular target: Neu5Ac(a2-3)Gal(b1-3)GalNAc(b1-4)[Neu5Ac(a2-3)]Gal(b1-4)Glc
# Outline: as §1
# [27] = molecular target: Neu5Ac(a2-3)Gal(b1-3)GalNAc6S
# Outline: as §1
# [28] = molecular target: Neu5Ac(a2-3)Gal(b1-3)GlcNAc(b1-2)Man(a1-3)[Neu5Ac(a2-3)Gal(b1-3)GlcNAc(b1-2)Man(a1-6)]Man(b1-4)GlcNAc(b1-4)GlcNAc
# Outline: as §1
# [29] = molecular target: Neu5Ac(a2-3)Gal(b1-3)[GlcNAc(b1-6)]GalNAc
# Outline: as §1
# [30] = molecular target: Neu5Ac(a2-3)Gal(b1-4)GlcNAc(b1-2)Man
# Outline: as §1
# [31] = molecular target: Neu5Ac(a2-3)Gal(b1-4)GlcNAc(b1-3)Gal(b1-4)GlcNAc(b1-3)Gal(b1-4)GlcNAc(b1-2)Man(a1-3)[Neu5Ac(a2-3)Gal(b1-4)GlcNAc(b1-3)Gal(b1-4)GlcNAc(b1-3)Gal(b1-4)GlcNAc(b1-2)Man(a1-6)]GalNAc
# Outline: as §1
# [32] = molecular target: Neu5Ac(a2-3)Gal(b1-4)GlcNAc(b1-3)Gal(b1-4)GlcNAc(b1-3)GalNAc
# Outline: as §1
# [33] = molecular target: Neu5Ac(a2-3)Gal(b1-4)GlcNAc(b1-3)Gal(b1-4)[Fuc(a1-3)]GlcNAc
# Outline: as §1
# [34] = molecular target: Neu5Ac(a2-3)Gal(b1-4)[Fuc(a1-3)]GlcNAc(b1-2)Man
# Outline: as §1
# [35] = molecular target: Neu5Ac(a2-6)Gal(b1-4)GlcNAc(b1-2)Man(a1-3)[Neu5Ac(a2-3)Gal(b1-4)GlcNAc(b1-2)Man(a1-6)]Man(b1-4)GlcNAc(b1-4)GlcNAc
# Outline: as §1
# [36] = molecular target: Neu5Ac(a2-6)Gal(b1-4)GlcNAc(b1-2)Man(a1-3)[Neu5Ac(a2-6)Gal(b1-4)GlcNAc(b1-2)Man(a1-6)]Man(b1-4)GlcNAc(b1-4)GlcNAc
# Outline: as §1
# [37] = molecular target: Neu5Ac(a2-6)Gal(b1-4)GlcNAc(b1-2)Man(a1-6)[GlcNAc(b1-2)Man(a1-3)]Man(b1-4)GlcNAc(b1-4)GlcNAc
# Outline: as §1
# [38] = molecular target: Neu5Ac(a2-6)Gal(b1-4)GlcNAc(b1-3)Gal(b1-4)GlcNAc(b1-2)Man(a1-3)[Neu5Ac(a2-6)Gal(b1-4)GlcNAc(b1-3)Gal(b1-4)GlcNAc(b1-2)Man(a1-6)]GalNAc
# Outline: as §1
# [39] = molecular target: Neu5Ac(a2-6)Gal(b1-4)GlcNAc(b1-3)Gal(b1-4)GlcNAc(b1-3)[Neu5Ac(a2-6)Gal(b1-4)GlcNAc(b1-3)Gal(b1-4)GlcNAc(b1-6)]GalNAc
# Outline: as §1
# Neu5Ac(a2-6)GalNAc = molecular target: Neu5Ac(a2-6)GalNAc
# Outline: as §1
# [40] = molecular target: Neu5Ac(a2-6)GalNAc(b1-4)GlcNAc
# Outline: as §1
# [41] = molecular target: Neu5Ac(a2-8)Neu5Ac(a2-3)Gal(b1-4)Glc
# Outline: as §1
# [42] = molecular target: Neu5Ac(a2-8)Neu5Ac(a2-3)[GalNAc(b1-4)]Gal(b1-4)Glc
# Outline: as §1
binder,measurement,setting,value
B1,glycan array binding signal (z-score),[1],5.97
same,glycan array binding signal (z-score),[2],7.05
same,glycan array binding signal (z-score),[3],2.4
same,glycan array binding signal (z-score),[4],-1.26
same,glycan array binding signal (z-score),[5],-0.298
same,glycan array binding signal (z-score),[6],-0.243
same,glycan array binding signal (z-score),[7],-0.328
same,glycan array binding signal (z-score),[8],-0.025
same,glycan array binding signal (z-score),[9],1.14
same,glycan array binding signal (z-score),[10],-0.479
same,glycan array binding signal (z-score),[11],0.016
same,glycan array binding signal (z-score),[12],-0.359
same,glycan array binding signal (z-score),[13],0.215
same,glycan array binding signal (z-score),[14],-0.708
same,glycan array binding signal (z-score),[15],3.15
same,glycan array binding signal (z-score),[16],2.39
same,glycan array binding signal (z-score),Gal3S(b1-3)GalNAc,1.7
same,glycan array binding signal (z-score),[17],-0.524
same,glycan array binding signal (z-score),Gal6S(b1-3)GlcNAc6S,3.01
same,glycan array binding signal (z-score),Gal6S(b1-4)Glc,-0.512
same,glycan array binding signal (z-score),GalNAc3S(b1-4)GlcNAc3S,0.081
same,glycan array binding signal (z-score),Glc(b1-4)Glc,-0.512
same,glycan array binding signal (z-score),[18],0.008
same,glycan array binding signal (z-score),[19],-0.491
same,glycan array binding signal (z-score),[20],0.317
same,glycan array binding signal (z-score),[21],2.18
same,glycan array binding signal (z-score),[22],2.59
same,glycan array binding signal (z-score),[23],0.217
same,glycan array binding signal (z-score),[24],-0.221
same,glycan array binding signal (z-score),[25],0.174
same,glycan array binding signal (z-score),[26],-1.29
same,glycan array binding signal (z-score),[27],0.427
same,glycan array binding signal (z-score),[28],7.19
same,glycan array binding signal (z-score),[29],-1.21
same,glycan array binding signal (z-score),[30],2.51
same,glycan array binding signal (z-score),[31],-0.725
same,glycan array binding signal (z-score),[32],-1.2
same,glycan array binding signal (z-score),[33],-0.112
same,glycan array binding signal (z-score),[34],0.103
same,glycan array binding signal (z-score),[35],2.79
same,glycan array binding signal (z-score),[36],0.398
same,glycan array binding signal (z-score),[37],0.365
same,glycan array binding signal (z-score),[38],-1.33
same,glycan array binding signal (z-score),[39],-0.68
same,glycan array binding signal (z-score),Neu5Ac(a2-6)GalNAc,2.17
same,glycan array binding signal (z-score),[40],-0.593
same,glycan array binding signal (z-score),[41],-0.815
same,glycan array binding signal (z-score),[42],-0.001
